The record followed here is PubChem BioAssay (NCI).

Molecules are shown by their SMILES. The panel holds about 79,000 compounds, 15% with a hit somewhere; the sample as a whole holds those more often. A number with no mark means an inactive call. Active and inactive are the calls of the source. Rule as the data show it: active = growth inhibition above about 70%; inactive = the rest.

A short description of assay [1]: NCI Yeast Anticancer Drug Screen. Data for the rad50 strain (AID 155).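 Also: 0% = growth of vehicle-only cultures of the same strain.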 As to conditions: S. cerevisiae rad50 strain growth inhibition, hits give high values. The method in brief: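 Growth of the mutant yeast was measured after compound exposure and referenced to vehicle-treated cultures.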
Assay [2] in a line: NCI Yeast Anticancer Drug Screen. Data for the mec2-1 strain (AID 157). Particulars: S. cerevisiae mec2-1 strain, hits give high values. The method in brief: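 Vehicle-treated cultures served as reference for growth inhibition of compound-exposed mec2-1 yeast.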
Assay [3] in a line: NCI Yeast Anticancer Drug Screen. Data for the sgs1 mgt1 strain (AID 161).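 Also: 0% = growth of cultures given vehicle only.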 As to conditions: S. cerevisiae sgs1 mgt1 strain, hits give high values. A digest of the protocol: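 Test agents were incubated with a DNA-repair-mutant yeast strain. Growth was then read and compared against vehicle-treated controls.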
Assay [4] is described as follows: NCI Yeast Anticancer Drug Screen. Data for the cln2 rad14 strain (AID 165).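 Also: 0% = growth equal to vehicle treated cultures.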 As to conditions: S. cerevisiae cln2 rad14 strain, hits give high values. The method in brief:
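Each compound was tested on cln2 rad14 yeast. Inhibition of growth was calculated against vehicle-exposed controls.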

Assay [5] can be described thus: NCI Yeast Anticancer Drug Screen. Data for the bub3 strain (AID 167). As to conditions: S. cerevisiae bub3 mutant strain, hits give high values. A digest of the protocol:
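Whole-cell yeast assay. The mutant strain was incubated with compounds, and growth inhibition was determined by comparison with vehicle-treated cells.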

Assay [6] in a line: NCI Yeast Anticancer Drug Screen. Data for the mlh1 rad18 strain (AID 175). As to conditions: S. cerevisiae mlh1 rad18 strain growth inhibition, hits give high values. The method in brief:
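Vehicle-treated cultures served as the reference for growth inhibition in a yeast strain carrying DNA damage repair alterations exposed to each compound.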

[7] abbreviates: at 5.0 µM (retest, dose inferred, filed as 0.5).
Setting [8] is: at 50.0 µM (retest, dose inferred, filed as 5.0).

Consider `NC1C(=O)C2CCCCC2C(=O)C1C(=O)c1ccccc1` (stereo not given), for which the growth inhibition in assay [1] (setting [7]) was -2%; in assay [1] (setting [8]), 28%; in assay [1] (at 50.0 µM), -0.5%; in assay [2] (setting [7]) it was 4%; in assay [2] (setting [8]), 17%; in assay [2] (at 50.0 µM), 16.4%. The growth inhibition was -1% in assay [3] (setting [7]); -6% in assay [3] (setting [8]); 23.4% in assay [3] (at 50.0 µM); 1% in assay [4] (setting [7]); 10% in assay [4] (setting [8]); -55.4% in assay [4] (at 50.0 µM). For the same compound, the growth inhibition in assay [5] (setting [7]) was 5%; in assay [5] (setting [8]) it was 49%; in assay [5] (at 50.0 µM), 73.9% (active); in assay [6] (setting [7]), 3%; in assay [6] (setting [8]), 24%; in assay [6] (at 50.0 µM) it was 48.1%.

Turning to `CC1(C)CC(O)C(O)C1` (stereo not given), the growth inhibition in assay [1] (setting [7]) is -2%; in assay [1] (setting [8]), -2%; in assay [1] (at 50.0 µM) it was -4%; in assay [2] (setting [7]), 2%; in assay [2] (setting [8]) it was 0%; in assay [2] (at 50.0 µM) it was 7.25%. The growth inhibition in assay [3] (setting [7]) is 0%; in assay [3] (setting [8]) it was -1%; in assay [3] (at 50.0 µM), 12.6%; in assay [4] (setting [7]) it was -2%; in assay [4] (setting [8]), -13%; in assay [4] (at 50.0 µM), 67.5%. The growth inhibition was 2% in assay [5] (setting [7]); 11% in assay [5] (setting [8]); -1.7% in assay [5] (at 50.0 µM); -1% in assay [6] (setting [7]); -4% in assay [6] (setting [8]); -5.6% in assay [6] (at 50.0 µM).

Take `OC(C/C(CNNc1ccccc1)=N/Nc1ccccc1)(C(F)(F)F)C(F)(F)F`: the growth inhibition in assay [1] (setting [7]) was 6%; in assay [1] (setting [8]), -9%; in assay [1] (at 50.0 µM), 71.2% (active); in assay [2] (setting [7]), -2%; in assay [2] (setting [8]), 76% (active); in assay [2] (at 50.0 µM), 83.8% (active). Moreover, the growth inhibition in assay [3] (setting [7]) is -6%; in assay [3] (setting [8]) it was 5%; in assay [3] (at 50.0 µM), 69.2%; in assay [4] (setting [7]) it was 2%; in assay [4] (setting [8]) it was 75% (active); in assay [4] (at 50.0 µM) it was 55.4%. Further, the growth inhibition in assay [5] (setting [7]) is -1%; in assay [5] (setting [8]), 59%; in assay [5] (at 50.0 µM), 74.6% (active); in assay [6] (setting [7]), 14%; in assay [6] (setting [8]) it was 78% (active); in assay [6] (at 50.0 µM), 89% (active).

For the compound `COc1cc(C(c2ccccc2)c2ccccc2)c2ccccc2c1O`, the growth inhibition in assay [1] (setting [7]) was 15%; in assay [1] (setting [8]), 51%; in assay [1] (at 50.0 µM), 33.3%; in assay [2] (setting [7]) it was 15%; in assay [2] (setting [8]) it was 41%; in assay [2] (at 50.0 µM), 16.6%. The growth inhibition in assay [3] (setting [7]) was -17%; in assay [3] (setting [8]), 25%; in assay [3] (at 50.0 µM), 61.4%; in assay [4] (setting [7]) it was 13%; in assay [4] (setting [8]), 73% (active); in assay [4] (at 50.0 µM), 44.9%. Besides, the growth inhibition in assay [5] (setting [7]) is 8%; in assay [5] (setting [8]), 70% (active); in assay [5] (at 50.0 µM) it was 40.2%; in assay [6] (setting [7]), 24%; in assay [6] (setting [8]) it was 75% (active); in assay [6] (at 50.0 µM), 74% (active).

For `N#CC1CCC(c2ccccc2)(c2ccccc2)C1=O` (stereo not given), the growth inhibition is 5% in assay [1] (setting [7]); 99% (active) in assay [1] (setting [8]); 94.6% (active) in assay [1] (at 50.0 µM); 5% in assay [2] (setting [7]); 99% (active) in assay [2] (setting [8]); 99.7% (active) in assay [2] (at 50.0 µM). The growth inhibition in assay [3] (setting [7]) is 4%; in assay [3] (setting [8]), 100% (active); in assay [3] (at 50.0 µM), 99.6% (active); in assay [4] (setting [7]), -2%; in assay [4] (setting [8]), 99% (active); in assay [4] (at 50.0 µM), 97.5% (active). The growth inhibition in assay [5] (setting [7]) was -4%; in assay [5] (setting [8]), 98% (active); in assay [5] (at 50.0 µM) it was 74.3% (active); in assay [6] (setting [7]) it was -5%; in assay [6] (setting [8]), 98% (active); in assay [6] (at 50.0 µM), 99.5% (active).

Regarding `N#Cc1c(N)nc2c(N=Nc3ccccc3)c(N)nn2c1Nc1ccccc1`, the growth inhibition in assay [1] (setting [7]) was -2%; in assay [1] (setting [8]), 38%; in assay [1] (at 50.0 µM), 51.5%; in assay [2] (setting [7]), -2%; in assay [2] (setting [8]), 39%; in assay [2] (at 50.0 µM), 16.4%. Moreover, the growth inhibition is 19% in assay [3] (setting [7]); 85% (active) in assay [3] (setting [8]); 79.2% (active) in assay [3] (at 50.0 µM); 1% in assay [4] (setting [7]); 5% in assay [4] (setting [8]); 16.4% in assay [4] (at 50.0 µM). Further, the growth inhibition in assay [5] (setting [7]) was -5%; in assay [5] (setting [8]) it was 31%; in assay [5] (at 50.0 µM) it was -30.6%; in assay [6] (setting [7]) it was -4%; in assay [6] (setting [8]), 55%; in assay [6] (at 50.0 µM), 76.1% (active).

Take `O=c1nc(N2CCCC2)nc(N2CCCC2)s1`: the growth inhibition in assay [1] (setting [7]) is -16%; in assay [1] (setting [8]) it was -8%; in assay [1] (at 50.0 µM), -11.4%; in assay [2] (setting [7]), 4%; in assay [2] (setting [8]), -14%; in assay [2] (at 50.0 µM), 0.8%. In addition, the growth inhibition in assay [3] (setting [7]) is -1%; in assay [3] (setting [8]) it was -11%; in assay [3] (at 50.0 µM), -9.25%; in assay [4] (setting [7]) it was 14%; in assay [4] (setting [8]) it was -5%; in assay [4] (at 50.0 µM), -38.6%. Also, the growth inhibition in assay [5] (setting [7]) was -7%; in assay [5] (setting [8]), -10%; in assay [5] (at 50.0 µM), -4.15%; in assay [6] (setting [7]) it was 14%; in assay [6] (setting [8]), -1%; in assay [6] (at 50.0 µM) it was 7.45%.

On to `CCCCC(CC)CNc1ncnc2c1cnn2C` (stereo not given), for which the growth inhibition in assay [1] (setting [7]) was 1%; in assay [1] (setting [8]) it was 92% (active); in assay [1] (at 50.0 µM), 36.7%; in assay [2] (setting [7]), -3%; in assay [2] (setting [8]), 91% (active); in assay [2] (at 50.0 µM), -1.45%. Further, the growth inhibition was 1% in assay [3] (setting [7]); 94% (active) in assay [3] (setting [8]); 91.7% (active) in assay [3] (at 50.0 µM); -10% in assay [4] (setting [7]); 89% (active) in assay [4] (setting [8]); 20.9% in assay [4] (at 50.0 µM). Besides, the growth inhibition in assay [5] (setting [7]) was 0%; in assay [5] (setting [8]), 96% (active); in assay [5] (at 50.0 µM) it was 48.4%; in assay [6] (setting [7]) it was 14%; in assay [6] (setting [8]), 96% (active); in assay [6] (at 50.0 µM), 32.8%.

For the compound `NSc1ccc(N)s1`, the growth inhibition in assay [1] (setting [7]) was -1%; in assay [1] (setting [8]), 11%; in assay [1] (at 50.0 µM) it was 37%; in assay [2] (setting [7]) it was 6%; in assay [2] (setting [8]), 12%; in assay [2] (at 50.0 µM) it was 28.9%. The growth inhibition in assay [3] (setting [7]) was 1%; in assay [3] (setting [8]) it was 13%; in assay [3] (at 50.0 µM), 50.6%; in assay [4] (setting [7]) it was -7%; in assay [4] (setting [8]) it was 6%; in assay [4] (at 50.0 µM) it was 36.9%. Further, the growth inhibition in assay [5] (setting [7]) is -3%; in assay [5] (setting [8]) it was 14%; in assay [5] (at 50.0 µM) it was 87.7% (active); in assay [6] (setting [7]), -1%; in assay [6] (setting [8]) it was 12%; in assay [6] (at 50.0 µM), 58.6%.

On to `NC(=O)c1cccn1Cc1ccccc1SSc1ccccc1Cn1cccc1C(N)=O`, for which the growth inhibition in assay [1] (setting [7]) was 32%; in assay [1] (setting [8]), 98% (active); in assay [1] (at 50.0 µM), 89.5% (active); in assay [2] (setting [7]), 31%; in assay [2] (setting [8]), 99% (active); in assay [2] (at 50.0 µM) it was 95.7% (active). Further, the growth inhibition in assay [3] (setting [7]) was 47%; in assay [3] (setting [8]), 99% (active); in assay [3] (at 50.0 µM), 94.2% (active); in assay [4] (setting [7]), 16%; in assay [4] (setting [8]) it was 98% (active); in assay [4] (at 50.0 µM), 90.9% (active). In addition, the growth inhibition in assay [5] (setting [7]) is 24%; in assay [5] (setting [8]), 99% (active); in assay [5] (at 50.0 µM), 92.8% (active); in assay [6] (setting [7]), 21%; in assay [6] (setting [8]), 98% (active); in assay [6] (at 50.0 µM) it was 94.4% (active).
